Test results as given in the supplement of paper PMC12350171.
Where a name gives a salt, the structure may show the parent alone.

What was measured:
Details in all cases: 20 µM
[1] = system: Salmonella enterica typhimurium; test: growth AUC normalised to DMSO control (fraction of control); higher = less growth inhibition, active = hit call of the paper
In short: (§1)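 Hemin and NAD were added to the medium for Haemophilus parainfluenzae. All pathogens, after two anaerobic passages, were inoculated at a starting OD578 of 0.01 into pre-reduced mGAM plates with 20 μM compound and 1% DMSO under breathable seals, and OD578 was read hourly for 24 h in three biological replicates. AUC of each growth curve was obtained with the trapezoidal rule up to the exponential-to-stationary transition and normalised to DMSO controls from the same plate.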

Shigella flexneri = test: as above
In short: as §1

Vibrio cholerae = test: as above
In short: as §1

[2] = system: Yersinia pseudotuberculosis; test: as above
In short: as §1

P. vulgatus RND KO = test: growth AUC normalised to DMSO control (median) (fraction of control); higher = less growth inhibition, active = hit call of the paper
In short: (§2)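 After two overnight anaerobic passages, strains were inoculated at OD578 0.01 into mGAM in 96-well plates containing approved-drug library compounds at 20 μM and 1% DMSO. Growth was followed by reading OD578 hourly for 24 h within an anaerobic incubator. Area under the curve, taken by the trapezoidal rule up to the start of stationary phase, was normalised to same-plate vehicle wells, and the median of three biological replicates is listed.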

P. vulgatus WT = test: as above
In short: as §2

[3] = system: S. enterica typhimurium WT; test: as above
In short: as §2

[4] = system: S. enterica typhimurium tolC KO; test: as above
In short: as §2

Measured: growth AUC normalised to DMSO control
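Wherever growth AUC normalised to DMSO control (median) is given: active when median AUC fell below 0.1.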

C[C@@](Cc1ccc(O)c(O)c1)(NN)C(=O)O [Carbidopa]
inactive: [1] 0.994 | Shigella flexneri 0.948 | Vibrio cholerae 0.996 | [2] 0.972 | P. vulgatus RND KO 0.99 | P. vulgatus WT 0.993 | [3] 1 | [4] 1.01

C#C[C@]1(O)CC[C@H]2[C@@H]3CCC4=Cc5oncc5C[C@]4(C)[C@H]3CC[C@@]21C [Danazol]
inactive: [1] 0.994 | Shigella flexneri 0.971 | Vibrio cholerae 0.991 | [2] 0.954 | P. vulgatus RND KO 0.982 | P. vulgatus WT 0.992 | [3] 1 | [4] 0.983

C#CCN(C)CCCOc1ccc(Cl)cc1Cl [Clorgyline hydrochloride]
active: Vibrio cholerae 0.862
inactive: [1] 0.966 | Shigella flexneri 0.955 | [2] 0.994 | P. vulgatus RND KO 0.999 | P. vulgatus WT 1.01 | [3] 0.976 | [4] 0.93

CN1CCN(C(c2ccccc2)c2ccc(Cl)cc2)CC1 (stereo not given) [Chlorcyclizine hydrochloride]
inactive: [1] 1 | Shigella flexneri 0.993 | Vibrio cholerae 0.927 | [2] 0.984 | P. vulgatus RND KO 0.987 | P. vulgatus WT 0.963 | [3] 0.992 | [4] 0.958

COc1c(O[C@@H]2O[C@H](CO)[C@@H](O)[C@H](O)[C@H]2O)cc2c(c1OC)-c1ccc(SC)c(=O)cc1[C@@H](NC(C)=O)CC2 [Thiocolchicoside]
inactive: [1] 0.993 | Shigella flexneri 0.98 | Vibrio cholerae 1 | [2] 0.988 | P. vulgatus RND KO 1.01 | P. vulgatus WT 0.999 | [3] 1 | [4] 1

CC(=O)O[C@H]1C[C@@H]2CC[C@@H]3[C@H](CC[C@@]4(C)[C@H]3C[C@H]([N+]3(C)CCCCC3)[C@@H]4OC(C)=O)[C@@]2(C)C[C@@H]1N1CCCCC1 [Vecuronium bromide]
inactive: [1] 1.01 | Shigella flexneri 0.979 | Vibrio cholerae 1.01 | [2] 1.02 | P. vulgatus RND KO 0.955 | P. vulgatus WT 0.998 | [3] 1 | [4] 1

COc1ccc2c(c1)N(C[C@H](C)CN(C)C)c1ccccc1S2 [Methotrimeprazine maleate salt]
inactive: [1] 1.01 | Shigella flexneri 1.03 | Vibrio cholerae 1 | [2] 0.99 | P. vulgatus RND KO 1.04 | P. vulgatus WT 1.02 | [3] 0.995 | [4] 0.954

CCCCC(C)(O)C/C=C/[C@H]1[C@H](O)CC(=O)[C@@H]1CCCCCCC(=O)OC (mixture of isomers) [Misoprostol]
inactive: [1] 1.02 | Shigella flexneri 1.01 | Vibrio cholerae 1.02 | [2] 1.01 | P. vulgatus RND KO 0.996 | P. vulgatus WT 0.992 | [3] 1.01 | [4] 0.991

CC(=O)CCCCn1c(=O)c2c(ncn2C)n(C)c1=O [Pentoxifylline]
inactive: [1] 1 | Shigella flexneri 0.979 | Vibrio cholerae 0.967 | [2] 0.989 | P. vulgatus RND KO 0.983 | P. vulgatus WT 0.99 | [3] 1 | [4] 0.987

CCN(CC)CC(=O)Nc1c(C)cccc1C [Lidocaine hydrochloride]
inactive: [1] 0.999 | Shigella flexneri 1.02 | Vibrio cholerae 1.01 | [2] 1 | P. vulgatus RND KO 1.02 | P. vulgatus WT 1.03 | [3] 0.963 | [4] 0.996

C[C@@H](c1ncncc1F)[C@](O)(Cn1cncn1)c1ccc(F)cc1F [Voriconazole]
inactive: [1] 0.984 | Shigella flexneri 0.959 | Vibrio cholerae 0.955 | [2] 1 | P. vulgatus RND KO 1.02 | P. vulgatus WT 1.02 | [3] 1 | [4] 0.998

CN1CCC(OC(c2ccccc2)c2ccccc2)CC1 [Diphenylpyraline hydrochloride]
inactive: [1] 0.988 | Shigella flexneri 0.996 | Vibrio cholerae 0.962 | [2] 0.987 | P. vulgatus RND KO 0.994 | P. vulgatus WT 1 | [3] 0.987 | [4] 0.983

CC(=O)OCC(=O)[C@@]12N=C(C)O[C@@H]1C[C@H]1[C@@H]3CCC4=CC(=O)C=C[C@]4(C)[C@H]3[C@@H](O)C[C@@]12C [Deflazacort]
inactive: [1] 0.977 | Shigella flexneri 0.992 | Vibrio cholerae 1 | [2] 0.999 | P. vulgatus RND KO 0.999 | P. vulgatus WT 1.01 | [3] 0.994 | [4] 0.987

CCS(=O)(=O)CCn1c([N+](=O)[O-])cnc1C [Tinidazole]
inactive: [1] 1.01 | Shigella flexneri 0.99 | Vibrio cholerae 1 | [2] 0.971 | [3] 1 | [4] 0.995
active: P. vulgatus RND KO 0.0183 | P. vulgatus WT 0.0185

CC(=O)O[C@]1(C(C)=O)CC[C@H]2[C@@H]3C=C(Cl)C4=CC(=O)[C@@H]5C[C@@H]5[C@]4(C)[C@H]3CC[C@@]21C [Cyproterone acetate]
inactive: [1] 1 | Shigella flexneri 1.01 | Vibrio cholerae 1 | [2] 0.994 | P. vulgatus RND KO 0.896 | P. vulgatus WT 0.907 | [3] 1 | [4] 0.953
